The results in this text go back to the supplement of paper PMC9844399.

Structures can show the parent of a compound that is named as a salt.
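Further: High-content confocal imaging of branched-DNA amplified FISH in 384-well plates, Hoechst-defined nuclei, score is well value minus plate DMSO median over DMSO robust SD, four wells per compound.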

This assay relates to HeLa. Put plainly: MALAT1 nuclear FISH intensity, robust Z-score vs DMSO; higher = more nuclear MALAT1 lncRNA, active = -3 or less. The conditions noted are these: 10 µM; 6 h.
Turning to `C[C@H](Cn1cnc2c(N)ncnc21)OCP(=O)(O)O` [Tenofovir], the “MALAT1 nuclear FISH intensity” value was -0.114 (inactive).

Turning to `CN(C)[C@@H]1C(O)=C(C(N)=O)C(=O)[C@@]2(O)C(O)=C3C(=O)c4c(O)ccc(Cl)c4[C@@H](O)[C@H]3C[C@@H]12`, the “MALAT1 nuclear FISH intensity” value was -1.19 (inactive).

`CCOC(=O)C1=C(C)NC(=S)NC1c1cccc(O)c1` (stereo unspecified) [Monastrol]: the “MALAT1 nuclear FISH intensity” value was -2.86 (inactive).

Take `c1ccc2c(CC3=NCCN3)cccc2c1`: the “MALAT1 nuclear FISH intensity” value is 0.288 (inactive).

Take `CCN(CC)CCCCN1c2ccccc2Oc2ccc(Cl)cc21` [Akt Inhibitor X]: the “MALAT1 nuclear FISH intensity” value was 1.59 (inactive).

Take `Cc1ccc(C(=O)COC(=O)c2cccc(NC(=O)c3ccc([N+](=O)[O-])cc3[N+](=O)[O-])c2)cc1`: the “MALAT1 nuclear FISH intensity” value is -0.607 (inactive).

Consider `Cc1nnc(C(C)C)n1C1C[C@H]2CC[C@@H](C1)N2CC[C@H](NC(=O)C1CCC(F)(F)CC1)c1ccccc1` (stereo in doubt) [Maraviroc], for which the “MALAT1 nuclear FISH intensity” value was 0.801 (inactive).

As for `Cc1nc(-c2ccc(OCC(C)C)c(C#N)c2)sc1C(=O)O` [Febuxostat], the “MALAT1 nuclear FISH intensity” value was 0.59 (inactive).

In the case of `CCCCC[C@H](O)/C=C/[C@H]1[C@H](O)CC(=O)[C@@H]1CCCCCCC(=O)O` [Prostaglandin  E1], the “MALAT1 nuclear FISH intensity” value was -0.195 (inactive).

For the compound `NCCC(O)(P(=O)(O)O)P(=O)(O)O` [Pamidronate Disodium  Pentahydrate (Pamidronic Acid)], the “MALAT1 nuclear FISH intensity” value was -0.734 (inactive).

Turning to `CCOC(=O)C1=C(COCCN)NC(C)=C(C(=O)OC)C1c1ccccc1Cl` (stereo unspecified) [Amlodipine besylate], the “MALAT1 nuclear FISH intensity” value is 0.893 (inactive).

Consider `C[C@]12CCC(=O)C=C1[C@@H]1C[C@@H]1[C@H]1[C@@H]3[C@@H]4C[C@@H]4[C@@]4(CCC(=O)O4)[C@@]3(C)CC[C@@H]12` [Drospirenone], for which the “MALAT1 nuclear FISH intensity” value was 0.391 (inactive).

In the case of `CCN(CC)C(=O)C1(c2ccccc2)CC1CN` (stereo unspecified), the “MALAT1 nuclear FISH intensity” value is -0.146 (inactive).

In the case of `Cc1ccc(O)c([C@H](CCN(C(C)C)C(C)C)c2ccccc2)c1` [Tolterodine Tartrate], the “MALAT1 nuclear FISH intensity” value was 0.345 (inactive).

Consider `COc1ccc2c(c1)c(CC(=O)N1CCOCC1)c(C)n2C(=O)c1ccc(Cl)cc1`, for which the “MALAT1 nuclear FISH intensity” value is -0.212 (inactive).

As to `N[C@@H](C(=O)N[C@@H]1C(=O)N2C(C(=O)O)=C(Cl)CS[C@H]12)c1ccccc1` [Cefaclor], the “MALAT1 nuclear FISH intensity” value was 1.19 (inactive).

On to `COC(=O)C1=C(C)NC(C)=C(C(=O)OCC(C)C)C1c1ccccc1[N+](=O)[O-]` (stereo unspecified) [Nisoldipine], for which the “MALAT1 nuclear FISH intensity” value was 0.765 (inactive).

Consider `Cn1c(=O)c2c(ncn2CC(O)CO)n(C)c1=O` (stereo unspecified) [Dyphylline], for which the “MALAT1 nuclear FISH intensity” value is -0.0388 (inactive).

On to `Cc1oncc1C(=O)Nc1ccc(C(F)(F)F)cc1` [Leflunomide], for which the “MALAT1 nuclear FISH intensity” value was -0.325 (inactive).

On to `O=c1[nH]c(=O)n([C@@H]2O[C@H](CO)[C@@H](O)[C@@H]2F)cc1I` [Fialuridine], for which the “MALAT1 nuclear FISH intensity” value was 0.751 (inactive).

Regarding `CCCCCCCCCCCCCCCCOCC(COP(=O)([O-])OCC[N+](C)(C)C)OC` (stereo unspecified) [1-Hexadecyl-2-methylglycero-3 PC], the “MALAT1 nuclear FISH intensity” value is 0.382 (inactive).

On to `CC(C)=CCC/C(C)=C/CC/C(C)=C/CSCC(=O)O` [Farnesylthioacetic acid], for which the “MALAT1 nuclear FISH intensity” value is 0.27 (inactive).

For `CNC(=O)c1ccccc1Oc1nc(Nc2cc(OC)c(OC)c(OC)c2)ncc1Br`, the “MALAT1 nuclear FISH intensity” value is -0.901 (inactive).

Consider `NCC(=O)CCC(=O)O`, for which the “MALAT1 nuclear FISH intensity” value was -0.311 (inactive).

In the case of `Cc1c2oc3c(C)ccc(C(=O)N[C@@H]4C(=O)N[C@H](C(C)C)C(=O)N5CCC[C@H]5C(=O)N(C)CC(=O)N(C)[C@@H](C(C)C)C(=O)O[C@@H]4C)c3nc-2c(C(=O)N[C@@H]2C(=O)N[C@H](C(C)C)C(=O)N3CCC[C@H]3C(=O)N(C)CC(=O)N(C)[C@@H](C(C)C)C(=O)O[C@@H]2C)c(N)c1=O` [Actinomycin D], the “MALAT1 nuclear FISH intensity” value is -6.35 (active).

As to `O=C1CN2Cc3c(ccc(Cl)c3Cl)N=C2N1` [Anagrelide], the “MALAT1 nuclear FISH intensity” value was 0.344 (inactive).

Turning to `CCC(=O)NCC[C@@H]1CCc2ccc3c(c21)CCO3` [Ramelteon], the “MALAT1 nuclear FISH intensity” value was -1.04 (inactive).

Regarding `C#C[C@]1(O)CC[C@H]2[C@@H]3CCC4=CC(=O)CC[C@@H]4[C@H]3C(=C)C[C@@]21CC` [Etonogestrel], the “MALAT1 nuclear FISH intensity” value is 0.892 (inactive).

On to `COc1cc(-c2ccc(=O)[nH]n2)ccc1OC(F)F` [Zardaverine], for which the “MALAT1 nuclear FISH intensity” value is 1.07 (inactive).

`CC(C)NCC(O)COc1ccc(CCOCC2CC2)cc1` (stereo unspecified): the “MALAT1 nuclear FISH intensity” value is 0.661 (inactive).

Turning to `Cc1cccn2c(=O)c(-c3nnn[nH]3)cnc12` [Pemirolast Potassium], the “MALAT1 nuclear FISH intensity” value is -0.397 (inactive).
